tim10-1 inh: tim10-1 yeast growth inhibition | S. cerevisiae tim10-1 ts strain growth, BacTiter-Glo, 24 h | inhibition, % at 20 µM | 330,000 tested, 2.2% active;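 active means inhibition of at least 40%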;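 further: mutant grown at 25 °C; 0% = DMSO wells with yeast and 100% = wells holding no yeast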
tim23-1 inh: tim23-1 yeast growth inhibition; S. cerevisiae tim23-1 growth, BacTiter-Glo luminescence, 24 h; inhibition, % at 20 µM; 330,000 tested, 1.3% active;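 active means growth inhibition of the mutant yeast at or above 50%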;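 further: temperature-sensitive mutant grown at 25 °C; plate controls were DMSO-treated mutant yeast for no effect and medium wells lacking yeast for full effect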
TIM10 inh: TIM10 yeast growth inhibition. inhibition, % at 10 µM. AID 463195. S. cerevisiae TIM10 strain growth, BacTiter-Glo luminescence, 24 h. 330,000 tested, 1.4% active;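 active means inhibition of 40% or more at the single tested concentration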;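 further: wild-type TIM10 isogenic control strain grown at permissive 25 °C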
SKKanGAS inh: blocks kanamycin growth of S. pyogenes SKKanGAS strain; BacTiter-Glo, 6 h; inhibition, % at 7.5 µM; 300,000 tested, 1.3% active; AID 1662;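 active means mean replicate score, as percent of positive control median, at least 50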;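 further: strain carries kanamycin resistance gene driven by streptokinase promoter and grows in 40 µg/ml kanamycin; loss of luminescence reflects streptokinase promoter inhibition or plain growth inhibition; 0% = median of DMSO wells and 100% = positive control at its reference dose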
NLRP3 yeast inh: inhibitors of NALP3 inflammasome in yeast. Yeast reconstituted NLRP3/ASC/caspase-1, beta-gal luminescence, 24 h. inhibition, % at 10 µM. 330,000 tested, 0.39% active;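 active means inhibition of 50% or more; inactive means inhibition below 50%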;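 further: plate controls were induced DMSO wells for no effect and uninduced yeast grown without galactose for full effect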
Starred values were filed as active, the others as inactive; . = no result given. Compounds with a hit are over-represented: about 4.6% of the library has one in this group of screens.

SMILES	tim10-1 inh	tim23-1 inh	TIM10 inh	SKKanGAS inh	NLRP3 yeast inh
CCOC(=O)c1sc(Nc2nc3ccc(OC)cc3s2)cc1C	12.9	38.6	18.0	49.7*	14.9
OCc1nc2c(ccc3ccccc32)[nH]1	11.7	7.4	-15.0	-9.0	16.1
O=[N+]([O-])c1ccc(/C=N/Nc2ncccc2[N+](=O)[O-])s1	23.2	3.3	14.4	11.9	0.6
CCCCNc1c(-c2cccc(-c3ccc(OC)cc3)c2)nc2ccc(C)cn12	32.9	-2.5	2.0	63.1*	25.9
Cc1cccc(C(=O)NC(=S)NNC(=O)COc2ccc(Cl)cc2)c1	9.6	-8.9	-0.3	61.8*	23.7
CCCOc1ccc2cc(C(=O)NCc3ccccc3)c(=O)oc2c1	1.3	18.3	8.5	-6.5	-2.8
CCNC(=O)N(C)C[C@H]1N[C@@](Cc2ccccc2)(C(=O)OC)[C@H]2C(=O)N(C)C(=O)[C@@H]12	-5.1	-5.9	-13.3	.	13.2
Cc1ccc(SC/C(O)=C(\C#N)c2nc3ccccc3s2)cc1	-10.9	-0.1	7.8	76.6*	17.1
CCOC(=O)C1(CCOc2ccccc2)CCN(Cc2ccc(OCC)c(CO)c2)CC1	.	.	.	-2.9	.
O=C(Oc1ccc(-c2cnc3ccccc3n2)cc1)c1ccc(Cl)c([N+](=O)[O-])c1	-16.6	-6.9	-6.0	74.0*	22.7
COc1ccc(CN(C(=O)Cn2nnc(-c3ccc(C)o3)n2)C(C(=O)NCC2CCCO2)c2ccco2)cc1 (configuration not stated)	8.2	4.9	19.2	-7.7	-1.1
COc1ccc(C2C(C#N)=C(N)N(c3sc4c(c3C#N)CCCC4)C3=C2C(=O)CC(C)(C)C3)cc1 (configuration not stated)	14.5	26.8	19.1	8.6	14.1
COc1ccc2nc(N3C(=O)C(O)=C(C(=O)c4ccco4)C3c3ccc(C)o3)sc2c1 (configuration not stated)	7.1	21.4	-7.7	.	32.0
CC(=O)c1ccc(OCC(=O)Nc2ccc3c(c2)CCC3)cc1	-72.4	-11.5	-15.6	1.5	7.8
COc1cc(OC)cc(C(=O)Nc2nnc(NC(=S)Nc3ccccc3)s2)c1	17.7	9.3	20.3	51.8*	18.2
COc1ccc(-c2cc(C(F)(F)F)nc(NCc3cccs3)n2)cc1	-37.4	-3.7	-10.8	73.7*	14.6
O=C(Nc1ccc(Oc2ccc(Br)cc2)cc1)C1=CC=CN2CCS(=O)(=O)N=C12	-7.6	-5.0	-6.4	.	12.3
CC1(C)CCCN(C(=O)N2c3ccccc3Sc3ccccc32)C1	22.8	-22.6	12.8	79.7*	-9.0
C/C(N)=C(/C#N)C(=O)COC(=O)c1cc(-c2ccc(Br)cc2)nc2ccccc12	.	.	.	70.1*	.
CCCCCCSc1ccc(-c2nc3ccccn3c2NCCCC)cc1	19.7	1.9	8.0	51.3*	27.3
Cn1c(O)c(/C=C2\C=Nc3ccccc32)sc1=Nc1ccc(C(=O)O)cc1	-4.4	-9.1	-16.6	-11.9	9.2
O=C(Cc1ccccc1)Nn1c(O)c(/C=C2\C=Nc3ccccc32)sc1=S	.	.	.	50.1*	.
O=C1NCCO1	0.9	-17.4	1.6	.	15.6
O=C(N/C(=C/c1ccc([N+](=O)[O-])cc1)C(=O)N1CCOCC1)c1ccco1	11.9	14.1	9.4	-0.8	-11.4
O=C(CSc1nc(-c2ccccc2)c(-c2ccccc2)o1)NCCCO	20.6	13.3	21.9	-11.6	-12.3
SMILES	tim10-1 inh	tim23-1 inh	TIM10 inh	SKKanGAS inh	NLRP3 yeast inh
O=C(N/N=C/c1cc(Br)cc([N+](=O)[O-])c1O)c1ccc(NC(=O)c2ccc(F)cc2)cc1	3.1	6.6	-1.6	58.5*	22.7
CC(OC(=O)c1ccccc1CCc1ccccc1)C(N)=O (configuration not stated)	22.2	29.8	-5.7	-1.8	12.3
Cc1cccc(CSc2ncnc3c2cnn3Cc2ccccc2)c1	3.3	-11.2	-15.4	76.1*	13.5
COc1ccc(Cl)cc1C(=O)NNC(=S)NC(=O)c1cc(-c2ccc(Cl)cc2)nc2ccccc12	18.0	-3.6	15.8	70.8*	13.2
S=c1[nH]nc(-c2cccs2)n1/N=C/c1cn(-c2ccccc2)nc1-c1ccccc1	23.1	29.0	17.5	75.3*	15.6
Cc1nn(-c2ccccc2)c2sc(-c3n[nH]c(=S)o3)cc12	17.5	-0.6	-32.7	79.9*	21.2
CCOc1cc(/C=N/Nc2ccc(C(=O)O)cc2)ccc1OC(=O)c1ccccc1C	6.2	-1.5	-1.5	75.1*	5.0
CCC(NC(=O)Nc1nnc(C(F)(F)F)s1)(C(F)(F)F)C(F)(F)F	2.9	-9.0	-9.4	117.8*	-4.4
COC(=O)c1ccc(CNC(=O)C(C)N=C2NS(=O)(=O)c3ccccc32)cc1 (configuration not stated)	-16.8	7.7	-8.8	.	14.0
O=C(Nc1ccccc1C(=O)O)c1cccc(NC(=O)c2ccc(Br)o2)c1	4.6	11.4	0.7	83.2*	4.4
Cc1ccc(S(=O)(=O)N2CCN(C(=O)C3COc4ccccc4O3)CC2)cc1C (configuration not stated)	21.2	20.2	4.8	-7.3	24.1
Cc1[nH]c2ccccc2c1N=Nc1cc(C(=O)O)cc(C(=O)O)c1	-2.9	3.6	-8.4	-6.2	22.9
O=C(COc1cccc(Cl)c1)NNC(=S)Nc1ccccc1	18.5	27.3	27.3	-3.7	22.4
CCOC(=O)c1sc2ncnc(N3CCN(c4ccc(OC)cc4)CC3)c2c1C	10.5	14.3	16.9	69.3*	17.0
CCCn1c(C(CO)Nc2nc(-c3cccc(Br)c3)cs2)nc2ccccc21 (configuration not stated)	38.7	37.6	30.1	96.2*	-3.3
CN(C)c1ccnc(Nc2ccccc2)c1C#N	-0.4	6.8	-0.5	4.1	13.0
CCCN1CCC2(CC1)C(C#N)=C(N)Oc1c2sc2nc(C)cc(C)c12	0.3	9.7	-6.6	10.3	22.2
C[n+]1cccc2c(Br)ccc([O-])c21	20.5	9.1	12.6	-0.5	14.9
O=C1C(=C(O)c2ccccc2)C(=O)c2ccccc21	-9.0	18.6	5.4	1.9	21.8
CCOc1ccccc1N(CC(=O)Nc1ccccc1F)S(=O)(=O)c1ccccc1	3.1	34.9	6.3	9.9	18.0
COc1cc(-c2nc3ccccn3c2NCc2ccccc2)ccc1SC1CCCCC1	37.1	37.3	19.6	28.4	2.1
COc1cccc(C2C3=C(N=c4s/c(=C\c5ccc(OCC(=O)O)cc5)c(=O)n42)c2ccccc2CC3)c1 (configuration not stated)	21.8	12.9	12.1	101.6*	15.1
CCCCN(C)S(=O)(=O)c1ccc(C(=O)Nc2nnc(-c3cccs3)o2)cc1	15.8	5.0	0.7	101.5*	11.3
Cc1[nH]n2c(=O)cc(C(C)(C)C)nc2c1-c1ccccc1	29.0	-3.0	4.7	89.4*	-2.5

High-throughput results as filed in PubChem.
